Bioassay records as filed in PubChem.
PABP1 MLLE inh: blocks PAM2 peptide binding to the PABP1 MLLE domain; AID 588489; GST-MLLE / FITC-PAM2 fluorescence polarization; P11940; actives 0.36% (n = 360,000); inhibition, % at 20 µM; in the data active = inhibition above about 35%, passing the limit was not always enough;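 also: plate controls were DMSO wells with GST-MLLE for no effect and wells lacking GST-MLLE protein for full effect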
Target sequence (P11940 whole entry, looked up, the tested form may be a part): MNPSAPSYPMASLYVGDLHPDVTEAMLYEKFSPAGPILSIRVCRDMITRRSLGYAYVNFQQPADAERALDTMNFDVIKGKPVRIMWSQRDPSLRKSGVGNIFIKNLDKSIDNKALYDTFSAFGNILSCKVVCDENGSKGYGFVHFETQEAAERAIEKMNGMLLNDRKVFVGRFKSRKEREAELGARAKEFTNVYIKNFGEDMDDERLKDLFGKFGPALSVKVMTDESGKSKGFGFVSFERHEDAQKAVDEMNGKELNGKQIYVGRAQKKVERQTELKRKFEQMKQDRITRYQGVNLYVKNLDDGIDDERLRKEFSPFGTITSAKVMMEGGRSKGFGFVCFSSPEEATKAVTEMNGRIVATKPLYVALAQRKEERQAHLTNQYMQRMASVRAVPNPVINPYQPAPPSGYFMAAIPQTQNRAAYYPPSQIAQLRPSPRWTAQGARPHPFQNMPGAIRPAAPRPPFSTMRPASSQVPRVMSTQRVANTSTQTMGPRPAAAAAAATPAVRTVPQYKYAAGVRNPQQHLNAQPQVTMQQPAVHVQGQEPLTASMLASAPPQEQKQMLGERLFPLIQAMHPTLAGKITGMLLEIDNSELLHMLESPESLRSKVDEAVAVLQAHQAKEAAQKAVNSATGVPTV
PERK inhibitor: inhibitors of human PERK kinase; CHO PERK-DD fusion, SEAP luminescence translation reporter; inhibition, % at 5.6 µM; actives 0.17% (n = 220,000); AID 1416;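 active = inhibition above the mean inhibition of all tested compounds plus 3 SD, set separately per screening campaign, cut at about 2.9% in these data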;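 also: PERK kinase domain activated by AP20187 dimerizer at 100 nM; 0% = DMSO with dimerizer and 100% = rapamycin at 8.4 µM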
PABP polyA inh: PABP-poly(A) binding inhibition. AID 2014. PABP-poly(A) RNA binding, fluorescence polarization. actives 1% (n = 290,000). inhibition, % at 35 µM;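 also: calls also rest on retests at 20 µM and on dose response follow-up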
eIF4E-4G inh: blocks eIF4E binding to eIF4G. actives 0.37% (n = 220,000). TR-FRET eIF4E-eIF4GI(517-606) binding, 2 h. inhibition, % at 21.7 µM;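 active = inhibition above about 30%, limit read from the data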;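 also: 0% = full FRET control wells and 100% = background wells lacking eIF4GI fragment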
eIF4H inh: inhibitors of RNA binding by human eIF4H. actives 0.94% (n = 290,000). eIF4H fluorescence polarization binding assay. Q15056. inhibition, % at 35 µM;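 also: calls also rest on retests at 20 µM and on dose response follow-up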
Numbers without * were called inactive; ? = inconclusive; . = not tested or not shown; [ ] = another dose, or the depositor's remark. The list is not random: actives were taken first. Their share in the collection is about 1.6%. Unless noted, no rule for the calls is given here.

SMILES	PABP1 MLLE inh	PERK inhibitor	PABP polyA inh	eIF4E-4G inh	eIF4H inh
C/C(=N\OC(=O)c1ccccc1F)c1nccs1	-14	3.4*	9	-2	2
O=C1[C@@H]2Cc3c([nH]c4ccccc34)[C@@H](c3ccccc3)N2C(=O)[C@@H]2Cc3c([nH]c4ccccc34)[C@@H](c3ccccc3)N12	.	0	9	7	4
NS(=O)(=O)c1ccc(CCNC(=O)CSc2nc3ccsc3c(=O)n2CC(=O)O)cc1	0	1	-21	-6	0
Cc1ccc(NC(=O)C2(C)CCN2C(C)C)cc1C (stereo unspecified)	5	.	.	.	.
CCC(C)(C)n1nnnc1CN(Cc1ccco1)Cc1cc2cc3c(cc2[nH]c1=O)OCO3	40*	0	48	.	-3
CC(=O)c1c2c3c(c(Br)ccc3n(C)c1=O)C(=O)c1ccccc1-2	59*	.	.	.	.
O=C(NCCCn1ccnc1)C1CC2CCC1C2 (stereo unspecified)	-1	0	10	-2	13
CN(CCc1ccccc1)C(=O)c1ccc(NC(=O)Cc2cccc(NC(=O)C3CCN(C(=O)CCc4ccccc4)CC3)c2)cc1	-3	.	.	.	.
CCOC(=O)c1[nH]ncc1[C@@H]1C[C@H]2CN(Cc3cccc(Cl)c3)C(=O)[C@]23CCCN13	10	-1	-3	2	-1
Cc1ccc(S(=O)(=O)CC(=O)Nc2nnc(C(C)(C)C)s2)cc1	38*	.	22	.	9
COc1ccc2c(C#N)c3ccccn3c2c1	54*	1	3	1	17
O=C(O)CCNc1cc(N2CCN(C(=O)c3ccco3)CC2)c2noc3c2c1C(=O)c1ccccc1-3	-57	.	95*	.	101*
O=C(COC(=O)c1cccnc1)NC1CCCc2ccccc21 (stereo unspecified)	8	0	-8	-2	78*
O=c1[nH]c(CN2CCc3ccccc3C2)nc2ccccc12	41*	0	1	-3	-2
Cc1c(C(=O)Nc2cccc(Cl)c2)c2ccccn2c1CCc1ccncc1	-25	0	85*	2	?
CN(C(=O)c1ccc(NC(=O)C2CCN(C(=O)OC(C)(C)C)CC2)cc1)C1CCC1	5	.	.	.	.
CC(=O)c1ccc(NC(=O)c2noc3c2CCC3)cc1	15	1	-16	15	76
Cc1ccc(-c2cc(-c3ccc(Cl)cc3)c(C#N)c(N)n2)o1	-9	0	59	72*[fluorescence artefact?]	91
O=c1cc(CSc2nnc(NC3CCCCC3)s2)nc2sccn12	0	0	6	-1	-2
Cc1cc2ccccc2n1CCNC(=O)c1ccc(S(=O)(=O)N2CCCCC2)cc1	9	-1	11	-2	?
Cc1ccnc(NS(=O)(=O)c2ccc3c(c2)CCO3)c1	.	1	-4	88*	-4
CCn1c(SCC(=O)N/N=C/C(C)=C\c2ccco2)nnc1-c1ccccc1	-8	0	7.0*	1	51*
COc1ccc(OCC(O)CNCc2ccco2)cc1 (stereo unspecified)	6	1	3	-5	8
CCC(CC)c1nnc(NC(=O)C2CC(=O)N(CCc3ccc(F)cc3)C2)s1 (stereo unspecified)	32*	.	5	.	2
COc1ccc(OC)c(Nc2ncnc3sc(-c4ccccc4)cc23)c1	-4	1	-8	38*	8
SMILES	PABP1 MLLE inh	PERK inhibitor	PABP polyA inh	eIF4E-4G inh	eIF4H inh
O=c1c2ccccc2c(C=NCc2ccccn2)c(O)n1-c1ccccc1	-13	-1	3.8*	-2	90*
Cc1cccc(C(=O)NCCCNC(=O)c2ccc(C)nc2)c1	-5	.	-5	.	-4
S=C(c1ccc(N2CCCC2)cc1)N1CCCCC1	3	0	0	7	-4
Cc1cc(=O)oc2cc(OCc3ccc(C(=O)OCC(=O)N(C)C4CCS(=O)(=O)C4)cc3)ccc12 (stereo unspecified)	9	2	13	-4	15
O=C(CN(C(=O)C1CSC(=O)C1)c1ccccc1F)NCc1ccc2c(c1)OCO2 (stereo unspecified)	-2	0	-1	-4	2
CCCNC(=S)Nc1ccc(Cl)cc1C	-4	1	-6	4	-9
CC(=O)c1cnc(N(C)C)s1	6	2	8	3	0
CN(C)CCn1c2c(c(SCC(=O)Nc3cccc(C(F)(F)F)c3)nc1=O)CCCC2	21	.	.	.	.
Cc1[nH]c(=O)[nH]c(=O)c1/C=C/C(=O)OCC(C)C	8	1	61*	5	?
O=C(N1CCN(c2cccc(Cl)c2)CC1)C1(S(=O)(=O)c2ccc(Cl)cc2)CC1	-4	0	-5	1	-4
N=C1/C(=C/c2ccc(-c3cccc(C(=O)O)c3)o2)C(=O)N=C2SC=C(c3ccccc3)N12	-81	0	11*	80*	52*
